Assay outcomes: PubChem BioAssay, National Center for Advancing Translational Sciences (NCATS)
The list is not random: actives were taken first. Their share in the collection is about 10%.
FLuc inh = blocks purified firefly luciferase enzyme activity; purified P. pyralis luciferase, luminescence, biochemical; Potency, µM (titrated, usually from 115 µM), hits mostly inhibitors; 76,000 compounds, 2.5% hits; note: nearly all actives have a fitted effect of over 65% in size
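Luminescence read by CCD imaging after purified firefly luciferase (10nM final) was added to substrate buffer holding 10uM D-luciferin and 10uM ATP, pH 7.5, pre-dosed with compound.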
3T3 cytotox = kills NIH 3T3 cells. NIH 3T3 viability, CellTiter-Glo ATP luminescence, 48-72 h. Potency, µM (highest dose often 96.7 µM), for the others: at the highest dose activity change, negative = cytotoxicity, hits mostly inhibitors. 94,000 compounds, 4.3% hits; note: nearly all actives have a fitted effect of over 55% in size
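Cells were seeded at 400 per well, treated with pin-transferred compound, and kept 48 or 72 hr at 37 °C before CellTiter-Glo addition and luminescence imaging of cellular ATP.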
HEK293 tox = cytotoxic compounds in HEK 293 cells; HEK 293 viability, ATP luminescence (CellTiter-Glo), 48-72 h; Potency, µM (top dose mostly 115 µM), without a hit: top-dose activity change, negative = cytotoxicity, most hits filed as inhibitors; 94,000 compounds, 6.6% hits; AID 1345083; note: nearly all actives have a fitted effect of over 60% in size
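HEK 293 seeded at 250 cells/well receive compound via pintool. After 48 or 72 hr at 37 degree Celsius, 5% CO2 and 95% humidity, CellTiter-Glo is dispensed and luminescence read following 10 min at room temperature.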
GPT2 inhibitor = blocks human glutamate pyruvate transaminase 2. Recombinant GPT2, coupled pyruvate oxidase/HRP Amplex Red fluorescence. Potency, µM (highest dose often 57.7 µM), for inactives: top-dose activity change, negative = inhibition, hits mostly inhibitors. 100,000 compounds, 0.25% hits. Q8TD30; note: nearly all actives have a fitted effect of over 60% in size
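GPT2 10ng/uL, a-KG 250uM, L-Ala 2mM, HEPES pH7.5 + 0.0001% Tween; 30 min RT. Then Amplex mix (PO/HRP/ThPP), 30 min RT dark, fluorescence. AOA 50uM used as positive control.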
NPR1 antag = blocks ANP-stimulated signaling of human Npr1 receptor | P16066 | HEK293 hNpr1 GloSensor cGMP, ANP-stimulated luminescence | Potency, µM (doses to about 46.3 µM), inactives show at the top dose activity change, negative = inhibition, actives largely listed as inhibitors | 76,000 compounds, 1.6% hits | AID 1347048; calls by dose curve; note: nearly all actives have a fitted effect of over 60% in size
Target sequence (P16066 whole entry, looked up): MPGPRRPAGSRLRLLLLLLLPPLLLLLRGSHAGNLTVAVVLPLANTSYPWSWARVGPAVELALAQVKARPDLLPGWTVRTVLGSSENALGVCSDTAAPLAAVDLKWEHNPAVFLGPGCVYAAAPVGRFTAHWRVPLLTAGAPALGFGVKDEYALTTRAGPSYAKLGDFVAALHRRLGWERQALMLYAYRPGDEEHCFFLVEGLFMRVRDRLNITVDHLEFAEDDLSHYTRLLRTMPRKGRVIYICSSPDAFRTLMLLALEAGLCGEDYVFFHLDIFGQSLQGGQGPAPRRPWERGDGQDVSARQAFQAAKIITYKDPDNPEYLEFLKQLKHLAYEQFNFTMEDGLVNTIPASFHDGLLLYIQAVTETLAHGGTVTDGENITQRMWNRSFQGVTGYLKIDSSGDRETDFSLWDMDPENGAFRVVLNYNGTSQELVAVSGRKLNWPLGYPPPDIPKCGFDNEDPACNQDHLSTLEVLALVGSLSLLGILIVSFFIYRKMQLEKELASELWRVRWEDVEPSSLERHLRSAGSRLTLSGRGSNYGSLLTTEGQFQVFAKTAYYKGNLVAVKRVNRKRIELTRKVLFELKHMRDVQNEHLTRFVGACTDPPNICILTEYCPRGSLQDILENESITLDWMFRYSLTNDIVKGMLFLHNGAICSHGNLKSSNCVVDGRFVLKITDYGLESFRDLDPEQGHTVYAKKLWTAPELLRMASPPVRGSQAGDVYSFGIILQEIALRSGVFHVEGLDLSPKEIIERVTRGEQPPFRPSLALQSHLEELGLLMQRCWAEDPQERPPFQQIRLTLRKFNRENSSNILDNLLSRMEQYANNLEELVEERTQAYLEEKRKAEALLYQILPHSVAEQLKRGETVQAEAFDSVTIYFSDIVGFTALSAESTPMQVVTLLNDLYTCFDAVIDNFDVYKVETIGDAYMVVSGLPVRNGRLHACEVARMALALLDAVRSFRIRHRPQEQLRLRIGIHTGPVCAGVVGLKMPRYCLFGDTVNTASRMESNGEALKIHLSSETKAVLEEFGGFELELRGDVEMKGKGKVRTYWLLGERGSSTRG
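Compound pre-incubated 30 min at room temperature on GloSensor-loaded HEK293 cells stably carrying hNpr1 and the pGS-40F cGMP biosensor. Stimulation uses hNppA at 0.1 nM final; luminescence is taken at baseline and 20 min post-agonist.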
The depositor's hits bear a star; i = inactive; u = inconclusive; x = not tested or not shown; ! = a repeat was not active; [ ] = dose if it differs, or a comment. Unless noted, calls come from the whole dose curve; as a rule, active = well fitted curve in the direction sought with a large enough effect; inconclusive = small, poorly fitted or top-dose-only effect, or another doubt; inactive = no such curve, though single readings can be large; an effect the other way counts as inactive or inconclusive. % is set by controls: 0 for no effect and ±100 for the full control effect; potency is the fitted concentration of half-maximal effect.

SMILES | FLuc inh | 3T3 cytotox | HEK293 tox | GPT2 inhibitor | NPR1 antag
COc1ccc(-c2ccc3c(c2)C(=O)N2CC[C@H](NC(=O)COCC(=O)O)[C@H]2C(=O)N3)c(OC)c1 | u | -16.3% | -23.8% | -24.1% | 1.0%
COc1ccc(-c2cc(-c3ccncc3)c3cncn3c2)cc1 | u | 35.5µM* | u | -0.7%[88.5 µM] | -11.6%[70.6 µM]
Cc1ccc(C(=O)N2CCC3(CC2)NC(=O)N(c2cccc(Cl)c2)N3)c(C)c1 | i | u | u | u | 0.0%
COCc1ccc2c(c1)c(OC(C)(C)C(=O)Nc1ccccn1)nn2Cc1ccccc1 | i | u | 63.1µM* | -10.7%[88.5 µM] | -3.5%[70.6 µM]
COc1ccc(C)cc1Nc1nc(-c2ccc(OC)c(OC)c2)no1 | u | u | u | 1.6% | -4.3%
O=C1Nc2ccc(-c3cccc(C(F)(F)F)c3)cc2C(=O)N2CCN(C(=O)c3ccccc3)C[C@H]12 | u | u | 20µM* | -1.0% | u
Cc1noc(-c2ccc3c(c2)OCO3)c1C(=O)NCCC(c1ccccc1)c1ccccc1 | i | u | 22.4µM* | 1.5% | -17.3%
COc1ccc(CN2CCc3nc(C(=O)NCc4cccc(F)c4)oc3CC2)cc1OC | i | u | u | -10.4% | -12.4%
COc1ccccc1-c1cc2[nH]ccc2c(C(=O)NCc2c(C)cc(C)[nH]c2=O)n1 | i | u | u | u | -4.0%[70.6 µM]
Cc1cc(F)ccc1OC1CN(Cc2ccccc2)C1 | i | 89.1µM* | u | u | 0.0%[70.6 µM]
COCc1cc(C[C@@H]2CC[C@H](O)[C@@H](CNC(=O)NC3CCCCC3)O2)no1 | i | u | -5.9%[172 µM] | u | 1.9%[70.6 µM]
Cc1nc(CN2C[C@H](C(=O)NCc3ccc4c(c3)OCO4)C[C@@H]2c2ccc(F)cc2)cs1 | i | u | u | u | 2.3%
O=C1CO[C@H]2CCN(Cc3ccccc3Cl)CC[C@@H]2N1c1ccccc1 | i | u | 79.4µM* | -15.6%[88.5 µM] | -26.5%[70.6 µM]
COc1ccc(OCC(=O)N2CCC(Cc3nc(-c4cnccn4)no3)CC2)cc1 | i | u | -4.5% | i | -1.6%
CNc1cc(C2CC(NC(=O)COc3ccc(Cl)cc3C)C2)nc(N)n1 (stereo not given) | i | 39.8µM* | 17.8µM* | i | -10.1%
Cc1cccc(-c2cccc(CN3CCC(NC(=O)Cc4ccccn4)CC3)c2)c1 | x | 44.7µM* | u | i | x
Cc1ccncc1C(=O)N1CCC2(CC1)NCCc1c2[nH]c2ccccc12 | i | -18.6% | u | -7.9% | -10.9%
CCn1ccc(C(=O)NCCc2ncc(C)n2C2CC2)n1 | i | -3.7% | -5.8% | -11.2% | 2.3%
COC(=O)[C@@H]1Cc2c([nH]c3ccccc23)[C@H]2C[C@@H](NCCN3CCOCC3)C[C@@H](c3ccc(F)cc3)N21 | i | u | 28.2µM* | 1.3% | -2.1%
Cc1cc(S(=O)(=O)N2CCC(c3noc(COc4ccc(F)cc4)n3)CC2)ccc1F | i | 35.5µM* | 25.1µM* | -1.9% | u
CCCCC1C(=O)N(C)CCN1c1nc2c(s1)c(C)nn2C (stereo not given) | i | -11.4% | -28.6% | u | 0.0%
CO[C@@](C(=O)N1CCOC[C@H]1c1ncc(-c2ccccc2)[nH]1)(c1ccccc1)C(F)(F)F | i | 44.7µM* | u | 1.5% | -26.5%
CC(=O)N1CCN(Cc2ccccc2-c2ccc(C)c(Cl)c2)CC1 | x | u | u | i | x
CC(C)NC(=O)NC[C@H]1O[C@H](Cc2cc(COc3ccccc3)on2)CC[C@@H]1O | i | -26.3%[174 µM] | -8.8%[172 µM] | i | -6.7%[70.6 µM]
O=C1N(CC2CCOCC2)CCOC12CCN([S+](=O)([O-])c1cccs1)CC2 | i | u | -18.8%[172 µM] | -5.4%[88.5 µM] | -2.0%[70.6 µM]
SMILES | FLuc inh | 3T3 cytotox | HEK293 tox | GPT2 inhibitor | NPR1 antag
CN1CC(=O)N(C2CCCCC2)Cc2c1ncnc2N1CCN(c2ncccn2)CC1 | x | 44.7µM* | 44.7µM* | i | x
O=C(c1cc(C2CC2)[nH]n1)N(Cc1ccc2c(c1)OCO2)C1CC1 | 28.2µM* | -32.7% | u | i | -7.3%
COC1CCOC2(CCN(C(=O)C3(c4ccccc4)CC3)CC2)C1 (stereo not given) | i | 0.3% | 2.7% | i | 8.0%
COc1ccc(-c2noc([C@@H]3CCCN3C(=O)c3ccc(C#N)cc3)n2)cc1OC | i | -5.5% | 6.6% | i | 1.7%
CN(C)c1ccc(-c2cc3c(ccn3C)c(C(=O)NCc3cccnc3)n2)cc1 | u | u | u | -19.7%[88.5 µM] | -3.4%[70.6 µM]
O=c1cc(-c2ccncc2)oc2c(-c3ccccc3F)nccc12 | i | u | u | 2.7%[88.5 µM] | 12.4%[70.6 µM]
CN(C)c1ccc2nnc(-c3cc(C(=O)Nc4cccc(Cl)c4)ccn3)n2n1 | i | 7.94µM* | -27.6%[172 µM] | -16.4%[88.5 µM] | -16.6%[70.6 µM]
O=C1c2cnc(-c3ccc(CO)cc3)nc2OCCN1Cc1ccc(F)cc1F | u | u | 89.1µM* | -3.5%[88.5 µM] | -16.0%[70.6 µM]
COc1ccc(-c2nc(C3CC3)nc3c2CN([S+](=O)([O-])c2onc(C)c2C)CC3)cc1 | i | -19.1% | -11.0% | -1.1% | 6.0%
Cc1nn(-c2ccccc2)c2c1C(C(C)C)N(C1CCCN(C(=O)N(C)C)C1)C2=O (stereo not given) | x | -5.1% | -1.8% | x | x
Cc1ccc(C(=O)N2CCCCCCNC(=O)[C@@H]3CCCC[C@@H]32)s1 | i | -5.4% | -3.4% | i | 5.3%
O=C(c1cc(CN2CCOCC2)on1)N1CCC2(CC1)NCCc1c2[nH]c2ccccc12 | i | -25.2% | 31.6µM* | 0.6% | 7.8%
O=C(Cc1cccc(F)c1)N1CCC(Cc2nc(-c3cnccn3)no2)CC1 | i | u | -7.8% | 0.8% | 5.6%
Fc1ccccc1-c1noc(-c2nc(C3CC3)no2)n1 | 4.47µM* | -21.2% | u | 3.1% | u
COc1cccc(-c2cnc3[nH]cc(CC(=O)NCc4cccnc4)c3c2)c1 | i | u | u | 4.8%[88.5 µM] | u
CC(=O)Nc1cccc(-c2cc(-c3ccncc3)c3cncn3c2)c1 | i | u | u | 5.0%[88.5 µM] | -6.7%[70.6 µM]
O=C(CNC(=O)c1cnccn1)NC1CCCc2c1[nH]c1ccc(F)cc21 (stereo not given) | i | -1.3% | u | -15.5% | 1.3%
CCOc1ccccc1C(=O)NC1CCN(c2cnn(CC)c(=O)c2)CC1 | i | u | -25.6% | i | -21.1%
COCCNC(=O)C1(C)CCc2cnc(NCc3ccccc3)nc21 (stereo not given) | i | 89.1µM* | -26.2%[172 µM] | 0.8%[88.5 µM] | 7.5%[70.6 µM]
CN(Cc1ccccc1C(F)(F)F)C(=O)c1cccc(Cl)c1 | i | u | 89.1µM* | i | 0.0%[70.6 µM]
